Source: PubChem BioAssay (NCI)
About 79,000 compounds went through this panel and 15% of them were active in at least one assay; those are over-represented in the sample as a whole. Calls of active or inactive are those of the source. No stated cut-off is given here; in the data, active means growth inhibition above about 70%; inactive means the rest.

Columns and labels:
[1] = NCI Yeast Anticancer Drug Screen. Data for the rad50 strain (AID 155);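 further: 0% = growth of vehicle-only cultures of the same strain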; conditions: S. cerevisiae rad50 strain growth inhibition, active compounds read high
In short: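 Genetically altered yeast (DNA repair pathway); compound treatment; growth inhibition vs vehicle ctrl.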

[2] = NCI Yeast Anticancer Drug Screen. Data for the mec2-1 strain (AID 157); conditions: S. cerevisiae mec2-1 strain, active compounds read high
In short: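 Each compound was tested on mec2-1 yeast, a strain altered in DNA damage repair or cell cycle control. Growth inhibition is reported relative to vehicle.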

[3] = NCI Yeast Anticancer Drug Screen. Data for the sgs1 mgt1 strain (AID 161);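 further: 0% = growth of cultures given vehicle only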; conditions: S. cerevisiae sgs1 mgt1 strain, active compounds read high
In short: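 Mutant yeast exposed to compound; growth scored against vehicle-only wells.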

[4] = NCI Yeast Anticancer Drug Screen. Data for the cln2 rad14 strain (AID 165);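 further: 0% = growth equal to vehicle treated cultures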; conditions: S. cerevisiae cln2 rad14 strain, active compounds read high
In short: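 Test compounds were added to cln2 rad14 yeast cultures; inhibition of growth was then determined by comparison with vehicle treatment.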

[5] = NCI Yeast Anticancer Drug Screen. Data for the bub3 strain (AID 167); conditions: S. cerevisiae bub3 mutant strain, active compounds read high
In short: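 Yeast carrying a defined mutation is treated with each compound, and growth is compared with that of vehicle-exposed cells to give inhibition.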

[6] = NCI Yeast Anticancer Drug Screen. Data for the mlh1 rad18 strain (AID 175); conditions: S. cerevisiae mlh1 rad18 strain growth inhibition, active compounds read high
In short: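 Inhibition values reflect reduced growth of mutant yeast versus vehicle-treated controls following compound exposure; the mutations affect DNA damage repair.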

[7] = at 5.0 µM (retest, dose inferred, filed as 0.5)
[8] = at 50.0 µM (retest, dose inferred, filed as 5.0)

Measured: growth inhibition

COc1cc2c(cc1O)-c1c(cnn1-c1ccccc1)CCC2
inactive: [1]; [7] -7% | [2]; [7] -5% | [3]; [7] 2% | [4]; [7] -17% | [4]; at 50.0 µM 55% | [5]; [7] -7% | [6]; [7] -8%
active: [1]; [8] 85% | [1]; at 50.0 µM 95.5% | [2]; [8] 93% | [2]; at 50.0 µM 96% | [3]; [8] 88% | [3]; at 50.0 µM 97.4% | [4]; [8] 88% | [5]; [8] 86% | [5]; at 50.0 µM 93.3% | [6]; [8] 92% | [6]; at 50.0 µM 97.6%

COc1ccc(OC)c2c(=S)c3ccccc3[nH]c12
active: [1]; [8] 75% | [1]; at 50.0 µM 85.3% | [6]; at 50.0 µM 91.1%
inactive: [1]; [7] -1% | [2]; [7] 0% | [2]; [8] 44% | [2]; at 50.0 µM 26.2% | [3]; [7] -5% | [3]; [8] 43% | [3]; at 50.0 µM 60.6% | [4]; [7] -5% | [4]; [8] -5% | [4]; at 50.0 µM 40.6% | [5]; [7] -6% | [5]; [8] 37% | [5]; at 50.0 µM 60.2% | [6]; [7] -5% | [6]; [8] 65%

CC(=O)Oc1cccc2c1C(=O)C(Br)(Br)CCC2
active: [1]; [7] 91% | [1]; [8] 99% | [1]; at 50.0 µM 92.1% | [2]; [7] 100% | [2]; [8] 99% | [2]; at 50.0 µM 87% | [3]; [7] 92% | [3]; [8] 99% | [3]; at 50.0 µM 88.5% | [4]; [8] 99% | [4]; at 50.0 µM 89.4% | [5]; [7] 99% | [5]; [8] 99% | [5]; at 50.0 µM 90% | [6]; [7] 99% | [6]; [8] 99% | [6]; at 50.0 µM 93.2%
inactive: [4]; [7] 52%

CCCCc1[nH]ccc2c(C)c3nc4ccccc4c3cc12
inactive: [1]; [7] 6% | [2]; [7] -8% | [3]; [7] -14% | [4]; [7] 2% | [5]; [7] 0% | [6]; [7] 21%
active: [1]; [8] 93% | [1]; at 50.0 µM 96.8% | [2]; [8] 96% | [2]; at 50.0 µM 91.2% | [3]; [8] 96% | [3]; at 50.0 µM 97.5% | [4]; [8] 95% | [4]; at 50.0 µM 92.1% | [5]; [8] 94% | [5]; at 50.0 µM 88.7% | [6]; [8] 95% | [6]; at 50.0 µM 98.4%

CN(C)c1ccc(N=Nc2ccc3c4c(cccc24)-c2ccccc2-3)cc1
active: [1]; [8] 94% | [1]; at 50.0 µM 96.5% | [2]; [8] 96% | [2]; at 50.0 µM 97.5% | [3]; [8] 96% | [3]; at 50.0 µM 97.4% | [4]; [8] 97% | [4]; at 50.0 µM 95.8% | [5]; [8] 95% | [5]; at 50.0 µM 97% | [6]; [8] 95% | [6]; at 50.0 µM 97%
inactive: [1]; [7] 26% | [2]; [7] -4% | [3]; [7] 3% | [4]; [7] -1% | [5]; [7] 0% | [6]; [7] -1%

C/C(=N/NC(=S)NCc1ccccc1)c1ncccn1
active: [1]; [8] 98% | [1]; at 50.0 µM 98.8% | [2]; [8] 98% | [2]; at 50.0 µM 98.9% | [3]; [8] 98% | [3]; at 50.0 µM 99% | [4]; [8] 98% | [4]; at 50.0 µM 97.8% | [5]; [8] 98% | [5]; at 50.0 µM 98.5% | [6]; [8] 98% | [6]; at 50.0 µM 98.9%
inactive: [1]; [7] -6% | [2]; [7] 14% | [3]; [7] 2% | [4]; [7] 7% | [5]; [7] -23% | [6]; [7] 3%

Oc1ccc(-c2nnc(-c3ccc(Cl)cc3Cl)o2)cc1
active: [1]; [8] 80% | [2]; [8] 82% | [3]; [8] 85% | [4]; [8] 86% | [4]; at 50.0 µM 74.4% | [5]; [8] 91% | [6]; [8] 76%
inactive: [1]; [7] 6% | [1]; at 50.0 µM 54.6% | [2]; [7] 2% | [2]; at 50.0 µM 50.8% | [3]; [7] 0% | [3]; at 50.0 µM 54.2% | [4]; [7] 2% | [5]; [7] 17% | [5]; at 50.0 µM 47.5% | [6]; [7] -2% | [6]; at 50.0 µM 51.8%

Cc1ccc(S(=O)(=O)C(Br)CC(=O)c2ccccc2)cc1 (stereo unspecified)
active: [1]; [8] 96% | [1]; at 50.0 µM 99% | [2]; [8] 97% | [2]; at 50.0 µM 99.8% | [3]; [8] 97% | [3]; at 50.0 µM 99.7% | [4]; [7] 90% | [4]; [8] 96% | [4]; at 50.0 µM 99.5% | [5]; [8] 97% | [5]; at 50.0 µM 99.7% | [6]; [8] 97% | [6]; at 50.0 µM 99.3%
inactive: [1]; [7] 64% | [2]; [7] 67% | [3]; [7] 67% | [5]; [7] 59% | [6]; [7] 63%

Cc1csc2c1C(=O)c1ccsc1C2=O
active: [1]; [8] 97% | [1]; at 50.0 µM 88.8% | [2]; [8] 99% | [2]; at 50.0 µM 91.5% | [3]; [7] 72% | [3]; [8] 99% | [3]; at 50.0 µM 92.2% | [4]; [8] 98% | [4]; at 50.0 µM 90.8% | [5]; [7] 86% | [5]; [8] 98% | [5]; at 50.0 µM 91.5% | [6]; [8] 99% | [6]; at 50.0 µM 91.1%
inactive: [1]; [7] 54% | [2]; [7] 50% | [4]; [7] 31% | [6]; [7] 65%

CCC(CC)=NNc1ccc([N+](=O)[O-])cc1
inactive: [1]; [7] 7% | [2]; [7] 15% | [3]; [7] 8% | [4]; [7] 10% | [5]; [7] 4% | [5]; [8] 42% | [6]; [7] 11%
active: [1]; [8] 96% | [1]; at 50.0 µM 98.4% | [2]; [8] 95% | [2]; at 50.0 µM 97.7% | [3]; [8] 97% | [3]; at 50.0 µM 97.8% | [4]; [8] 94% | [4]; at 50.0 µM 95.3% | [5]; at 50.0 µM 97.9% | [6]; [8] 97% | [6]; at 50.0 µM 97.2%

CCc1ccccc1NC(=O)C(C#N)C1=C(Cl)C(=O)c2ccccc2C1=O (stereo unspecified)
active: [1]; [8] 98% | [1]; at 50.0 µM 97.2% | [2]; [7] 71% | [2]; [8] 98% | [2]; at 50.0 µM 98.7% | [3]; [8] 98% | [3]; at 50.0 µM 97.3% | [4]; [8] 98% | [5]; [7] 94% | [5]; [8] 98% | [5]; at 50.0 µM 97.3% | [6]; [8] 97% | [6]; at 50.0 µM 98.1%
inactive: [1]; [7] 53% | [3]; [7] 51% | [4]; [7] 20% | [4]; at 50.0 µM 50.9% | [6]; [7] 44%

O=C1OC(=O)C2C1C1(c3ccccc3)OC2(c2ccccc2)c2c(Br)c(Br)c(Br)c(Br)c21 (stereo unspecified)
active: [1]; [8] 99% | [1]; at 50.0 µM 98.8% | [2]; [8] 100% | [2]; at 50.0 µM 99.4% | [3]; [8] 99% | [3]; at 50.0 µM 99.2% | [4]; [8] 99% | [4]; at 50.0 µM 98.6% | [5]; [8] 99% | [5]; at 50.0 µM 98.7% | [6]; [8] 99% | [6]; at 50.0 µM 98.2%
inactive: [1]; [7] 23% | [2]; [7] 25% | [3]; [7] 15% | [4]; [7] 18% | [5]; [7] 2% | [6]; [7] 38%
